# Measurements from the supplement of paper PMC9492666.
# Where a name gives a salt, the structure may show the parent alone.
# Tests used:
# Conditions in all cases: 72 h
# [1] = test system: HCC1937; assay: relative cell viability, compound alone, vs DMSO (fraction of DMSO control); higher = less growth inhibition
# [2] = test system: MDA-MB-231; assay: as above
# [3] = test system: HCC1937; assay: relative cell viability, compound + RSL3, vs DMSO (fraction of DMSO control); higher = less growth inhibition
# [4] = test system: MDA-MB-231; assay: as above
# 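Throughout, for relative cell viability, compound + RSL3, vs DMSO: breast cancer cell viability read out with the CCK-8 kit after co-treatment of each compound with the ferroptosis inducer RSL3.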
# 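Throughout, for relative cell viability, compound alone, vs DMSO: viability read out with the CCK-8 kit in 96-well plates, screening a set of 303 compounds acting on lipid metabolism targets.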
Structure (SMILES),relative cell viability [1],relative cell viability [2],relative cell viability [3],relative cell viability [4]
CSc1ccc(C(=O)/C=C/c2cc(C)c(OC(C)(C)C(=O)O)c(C)c2)cc1 [Elafibranor],1.57,1.06,,
Cc1cc(N2C[C@@H](C)N[C@@H](C)C2)ncc1-c1ccc(-c2nc3c(ccn3C)c(=O)[nH]2)cc1,0.855,1.05,,
CC(C)[C@H](N=C(NS(=O)(=O)c1ccc(Cl)cc1)N1C[C@H](c2ccccc2)C(c2ccc(Cl)cc2)=N1)C(N)=O,0.87,0.893,,
CN1CCN(C(=O)C2C(C(=O)O)[C@H]3CC[C@@H]2O3)CC1 (stereo not given in full),0.568,0.616,,
NC(N)=N/N=C/c1cccc(Cl)c1Cl [Raphin1 acetate],1.01,0.822,,
Cc1c2c(=O)n(-c3ccccc3Cl)[nH]c2cc(=O)n1Cc1ccccn1,0.973,1.07,,
CN(CCOc1ccc(CC2SC(=O)NC2=O)cc1)c1ccccn1 (stereo not given) [Rosiglitazone maleate],0.841,0.86,,
Cc1ccc(C)c(OCCCC(C)(C)C(=O)O)c1 [Gemfibrozil],0.736,0.783,,
CCNC1(C(N)=O)CCN(c2ncnc3c2nc(-c2ccccc2Cl)n3-c2ccc(Cl)cc2)CC1 [Otenabant],0.906,0.915,,
CC(=O)O[C@H](CC=C(C)C)C1=CC(=O)c2c(O)ccc(O)c2C1=O [Acetyl shikonin],1.08,1.06,,
N=C(N)NCCC(=O)O [3-Guanidinopropionic Acid] + COC(=O)c1ccc([C@H]2c3[nH]c4ccccc4c3C[C@H](C(=O)OC)N2C(=O)CCl)cc1 [RSL3],,,0.509,0.659
CN1CCN(C(=O)C2C(C(=O)O)[C@H]3CC[C@@H]2O3)CC1 (stereo not given in full) + COC(=O)c1ccc([C@H]2c3[nH]c4ccccc4c3C[C@H](C(=O)OC)N2C(=O)CCl)cc1 [RSL3],,,0.313,0.367
O=c1c(O[C@@H]2O[C@H](CO)[C@@H](O)[C@H](O)[C@H]2O)c(-c2ccc(O)cc2)oc2cc(O)cc(O)c12 [Astragalin] + COC(=O)c1ccc([C@H]2c3[nH]c4ccccc4c3C[C@H](C(=O)OC)N2C(=O)CCl)cc1 [RSL3],,,0.586,0.645
COC(=O)N(CC(=O)O)Cc1cccc(OCc2nc(-c3ccc(Cl)cc3)oc2C)c1 + COC(=O)c1ccc([C@H]2c3[nH]c4ccccc4c3C[C@H](C(=O)OC)N2C(=O)CCl)cc1 [RSL3],,,0.538,0.709
CC[C@H]1[C@@H](O)[C@@H]2[C@H](CC[C@]3(C)[C@@H]([C@H](C)CCC(=O)O)CC[C@@H]23)[C@@]2(C)CC[C@@H](O)C[C@@H]12 [Obeticholic Acid],0.901,0.856,,
Nc1ccc(O)c(C(=O)O)c1 [Mesalamine] + COC(=O)c1ccc([C@H]2c3[nH]c4ccccc4c3C[C@H](C(=O)OC)N2C(=O)CCl)cc1 [RSL3],,,0.635,0.592
O=S(=O)(c1ccccc1)N(CC(F)(F)F)c1ccc(C(O)(C(F)(F)F)C(F)(F)F)cc1,0.957,1.23,,
CC(=O)c1c(C)cc2cccc(O)c2c1O [Nepodin] + COC(=O)c1ccc([C@H]2c3[nH]c4ccccc4c3C[C@H](C(=O)OC)N2C(=O)CCl)cc1 [RSL3],,,0.404,0.56
O=C(O)C(=O)Nc1sc2c(c1C(=O)O)CCNC2 + COC(=O)c1ccc([C@H]2c3[nH]c4ccccc4c3C[C@H](C(=O)OC)N2C(=O)CCl)cc1 [RSL3],,,0.541,0.648
COc1cc(N(C)C)cc(CN(C)CCc2ccc([N+](=O)[O-])cc2)c1O [CDC25 Phosphatase Inhibitor I],0.966,0.976,,
CCCCCC=CC(=O)CCc1ccc(O)c(OC)c1 [6-Shogaol] + COC(=O)c1ccc([C@H]2c3[nH]c4ccccc4c3C[C@H](C(=O)OC)N2C(=O)CCl)cc1 [RSL3],,,0.608,0.64
CCc1ccc(N(CC(C)C)S(=O)(=O)c2ccc(OCC3CCOCC3)c(CO)c2)cc1,0.954,0.939,,
Cc1cc(C)c(S(=O)(=O)Nc2cccc(C(F)(F)F)c2)c(C)c1 + COC(=O)c1ccc([C@H]2c3[nH]c4ccccc4c3C[C@H](C(=O)OC)N2C(=O)CCl)cc1 [RSL3],,,0.504,0.775
C[C@]12C=CC(=O)N[C@@H]1CC[C@@H]1[C@@H]2CC[C@]2(C)[C@@H](C(=O)Nc3cc(C(F)(F)F)ccc3C(F)(F)F)CC[C@@H]12 [Dutasteride],0.798,0.777,,
O=C1c2cccc(O)c2C(=O)c2c(O)cccc21 [Antrapurol],0.699,0.808,,
CCCCCCCCCCOc1ccc(C(=O)Nc2cc(C(=O)NCCCC)ccc2SC)cc1 + COC(=O)c1ccc([C@H]2c3[nH]c4ccccc4c3C[C@H](C(=O)OC)N2C(=O)CCl)cc1 [RSL3],,,0.408,0.421
"Cc1cc(=O)oc2c(O)c(O)ccc12 [7,8-Dihydroxy-4-methylcoumarin]",0.911,1.02,,
Cc1nc2c([nH]1)c(=O)n(C)c(=O)n2Cc1ccco1 [Furafylline] + COC(=O)c1ccc([C@H]2c3[nH]c4ccccc4c3C[C@H](C(=O)OC)N2C(=O)CCl)cc1 [RSL3],,,0.399,0.596
CC(C)(Oc1ccc(C2CC2(Cl)Cl)cc1)C(=O)O (stereo not given) [Ciprofibrate],1.15,0.937,,
CCC(=O)Nc1cccc(Oc2nc(Nc3ccc(N4CCN(C)CC4)cc3OC)ncc2Cl)c1,0.48,0.559,,
